# Results reported in paper PMC7862700, “An all-to-all approach to the identification of sequence-specific readers for epigenetic DNA modifications on cytosine”.
# Tests used:
# Test in all cases: DAPPL (digital affinity profiling via proximity ligation, sequencing); 10 mM Tris-HCl pH 7.5, 50 mM NaCl, 1 mM DTT, 4% glycerol, room temperature, 30 min; GST-TFs on glutathione beads, 16-mer random dsDNA library, 0.1% formaldehyde crosslink after washing; high values mean tight binding
# Conditions in all cases: protein: recombinant; tags: N-terminal GST; dsDNA, one strand shown
# [1] = molecular target: ETV1 (Homo sapiens, UniProt P50549 1-477)
# ETV1, sequence (P50549 whole entry, the tested form may be a part): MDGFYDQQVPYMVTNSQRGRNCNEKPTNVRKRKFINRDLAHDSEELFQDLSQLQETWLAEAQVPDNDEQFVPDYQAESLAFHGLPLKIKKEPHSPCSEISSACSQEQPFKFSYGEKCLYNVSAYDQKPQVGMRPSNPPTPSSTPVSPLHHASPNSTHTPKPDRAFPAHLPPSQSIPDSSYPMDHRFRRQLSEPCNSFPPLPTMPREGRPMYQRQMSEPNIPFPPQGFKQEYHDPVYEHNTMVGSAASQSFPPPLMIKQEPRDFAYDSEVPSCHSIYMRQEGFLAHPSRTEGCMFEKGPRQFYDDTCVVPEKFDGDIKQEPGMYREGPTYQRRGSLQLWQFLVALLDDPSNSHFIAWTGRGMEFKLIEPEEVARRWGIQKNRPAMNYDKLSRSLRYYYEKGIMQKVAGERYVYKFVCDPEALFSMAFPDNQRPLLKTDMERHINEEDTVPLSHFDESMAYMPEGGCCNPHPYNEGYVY
# Procedure, shortened: (§1)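 Beads coated with glutathione captured GST-fused human transcription factors that had been expressed in yeast, and the factors were then given DNA barcodes and pooled with a tag-only sample. The pools were incubated with 200 nmole of a random double-stranded 16-mer DNA library in Tris/NaCl/DTT/glycerol buffer for 30 min at room temperature, washed, crosslinked with 0.1% formaldehyde and proximity-ligated with BsaI/T4 ligase at 37 °C for 1 h. PCR amplification and Illumina NextSeq500 sequencing came last. Binding signal is each hexamer's read frequency for a factor divided by its frequency for the tag-only sample.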
# [2] = molecular target: T1, ERF (Homo sapiens, UniProt P50548 1-548)
# T1 sequence: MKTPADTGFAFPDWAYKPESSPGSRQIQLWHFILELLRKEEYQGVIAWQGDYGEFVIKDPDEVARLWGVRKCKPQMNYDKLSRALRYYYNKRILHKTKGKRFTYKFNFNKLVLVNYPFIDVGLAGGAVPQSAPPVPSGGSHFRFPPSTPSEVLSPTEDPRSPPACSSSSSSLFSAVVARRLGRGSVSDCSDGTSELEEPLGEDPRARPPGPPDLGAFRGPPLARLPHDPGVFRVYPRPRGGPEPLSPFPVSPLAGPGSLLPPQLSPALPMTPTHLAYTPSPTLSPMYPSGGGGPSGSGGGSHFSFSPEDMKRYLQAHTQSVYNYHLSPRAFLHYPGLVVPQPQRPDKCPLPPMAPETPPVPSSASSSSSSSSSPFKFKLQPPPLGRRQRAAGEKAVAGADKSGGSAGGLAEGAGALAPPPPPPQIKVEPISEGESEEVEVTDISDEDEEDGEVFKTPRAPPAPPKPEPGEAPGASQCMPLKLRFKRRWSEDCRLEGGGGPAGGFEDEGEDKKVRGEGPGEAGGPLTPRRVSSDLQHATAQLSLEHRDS
# Procedure, shortened: as §1
# [3] = molecular target: T2, ETV3L (Homo sapiens, UniProt Q6ZN32 1-361)
# T2 sequence: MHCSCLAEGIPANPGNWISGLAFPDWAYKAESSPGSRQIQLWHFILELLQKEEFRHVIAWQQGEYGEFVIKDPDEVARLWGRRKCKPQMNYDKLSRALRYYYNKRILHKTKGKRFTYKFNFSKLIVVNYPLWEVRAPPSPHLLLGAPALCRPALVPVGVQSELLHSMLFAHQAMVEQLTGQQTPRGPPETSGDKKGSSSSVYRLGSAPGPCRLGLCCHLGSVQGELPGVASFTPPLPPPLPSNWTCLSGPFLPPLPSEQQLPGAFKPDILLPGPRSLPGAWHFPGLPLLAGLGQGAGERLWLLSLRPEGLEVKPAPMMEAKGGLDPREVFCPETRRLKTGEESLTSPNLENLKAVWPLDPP
# Procedure, shortened: as §1
# [4] = molecular target: T3, ETS2 (Homo sapiens, UniProt P15036 1-469)
# T3 sequence: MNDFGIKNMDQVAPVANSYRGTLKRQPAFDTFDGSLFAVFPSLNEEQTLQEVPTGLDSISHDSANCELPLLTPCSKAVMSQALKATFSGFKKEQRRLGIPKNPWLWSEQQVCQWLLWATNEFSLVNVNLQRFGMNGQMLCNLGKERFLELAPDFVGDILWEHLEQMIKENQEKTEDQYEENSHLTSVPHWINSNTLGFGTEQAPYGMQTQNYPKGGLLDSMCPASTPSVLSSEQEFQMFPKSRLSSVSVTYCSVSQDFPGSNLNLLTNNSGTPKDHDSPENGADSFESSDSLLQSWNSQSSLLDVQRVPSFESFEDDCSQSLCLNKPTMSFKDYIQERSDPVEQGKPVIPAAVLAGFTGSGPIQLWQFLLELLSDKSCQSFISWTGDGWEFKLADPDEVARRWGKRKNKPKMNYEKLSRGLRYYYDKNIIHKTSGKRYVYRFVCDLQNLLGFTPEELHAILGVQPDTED
# Procedure, shortened: as §1
# [5] = molecular target: T4, SPDEF (Homo sapiens, UniProt O95238 1-335)
# T4 sequence: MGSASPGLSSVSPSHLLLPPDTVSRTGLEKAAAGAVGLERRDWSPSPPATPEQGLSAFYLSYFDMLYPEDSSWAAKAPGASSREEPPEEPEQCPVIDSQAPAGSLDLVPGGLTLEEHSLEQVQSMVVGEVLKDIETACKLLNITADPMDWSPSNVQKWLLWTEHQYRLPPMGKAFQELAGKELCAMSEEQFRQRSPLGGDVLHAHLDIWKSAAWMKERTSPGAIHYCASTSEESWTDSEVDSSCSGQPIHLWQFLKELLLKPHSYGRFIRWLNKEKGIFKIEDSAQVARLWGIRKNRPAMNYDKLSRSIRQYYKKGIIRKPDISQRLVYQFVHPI
# Procedure, shortened: as §1
# [6] = molecular target: T5, ETV7 (Homo sapiens, UniProt Q9Y603 1-341)
# T5 sequence: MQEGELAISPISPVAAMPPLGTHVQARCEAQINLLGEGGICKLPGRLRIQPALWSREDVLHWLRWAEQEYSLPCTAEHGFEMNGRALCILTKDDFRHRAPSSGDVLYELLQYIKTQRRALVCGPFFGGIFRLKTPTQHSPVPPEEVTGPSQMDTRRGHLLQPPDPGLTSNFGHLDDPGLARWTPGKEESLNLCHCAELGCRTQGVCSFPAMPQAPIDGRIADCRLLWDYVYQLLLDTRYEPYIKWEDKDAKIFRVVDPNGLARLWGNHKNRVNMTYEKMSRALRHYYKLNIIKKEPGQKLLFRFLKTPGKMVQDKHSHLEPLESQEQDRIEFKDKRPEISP
# Procedure, shortened: as §1
# [7] = molecular target: T6, ELF5 (Homo sapiens, UniProt Q9UKW6-2 1-255)
# T6 sequence: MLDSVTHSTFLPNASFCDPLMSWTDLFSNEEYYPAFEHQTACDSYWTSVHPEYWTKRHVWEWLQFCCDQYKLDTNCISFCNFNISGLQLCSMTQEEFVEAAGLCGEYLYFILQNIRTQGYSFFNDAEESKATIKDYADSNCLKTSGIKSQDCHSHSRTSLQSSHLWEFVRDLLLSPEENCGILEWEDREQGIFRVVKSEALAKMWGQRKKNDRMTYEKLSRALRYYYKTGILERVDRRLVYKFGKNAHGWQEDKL
# Procedure, shortened: as §1
# [8] = molecular target: T7, ETV3 (Homo sapiens, UniProt P41162-2 1-143)
# T7 sequence: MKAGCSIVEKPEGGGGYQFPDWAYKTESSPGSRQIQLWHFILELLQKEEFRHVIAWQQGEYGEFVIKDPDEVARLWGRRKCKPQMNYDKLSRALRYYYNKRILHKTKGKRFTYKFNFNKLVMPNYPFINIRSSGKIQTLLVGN
# Procedure, shortened: as §1
# [9] = molecular target: ETV6 (Homo sapiens, UniProt P41212 1-452)
# ETV6, sequence (P41212 whole entry): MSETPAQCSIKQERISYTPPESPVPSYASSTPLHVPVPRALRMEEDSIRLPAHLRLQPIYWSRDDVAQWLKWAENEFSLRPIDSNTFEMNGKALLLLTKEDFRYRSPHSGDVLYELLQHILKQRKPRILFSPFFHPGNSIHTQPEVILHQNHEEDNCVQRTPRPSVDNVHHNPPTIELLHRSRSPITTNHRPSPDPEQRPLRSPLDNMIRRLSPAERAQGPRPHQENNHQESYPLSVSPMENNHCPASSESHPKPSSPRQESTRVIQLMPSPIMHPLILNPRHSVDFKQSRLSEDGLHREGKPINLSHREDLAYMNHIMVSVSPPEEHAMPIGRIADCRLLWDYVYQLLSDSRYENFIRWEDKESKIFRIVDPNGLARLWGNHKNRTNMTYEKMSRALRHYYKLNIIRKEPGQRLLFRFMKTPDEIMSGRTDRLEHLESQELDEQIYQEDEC
# Procedure, shortened: as §1
sequence,measurement,setting,value
TATGGG,binding signal,[1],"1.2 fold enrichment (6-mer frequency, TF over GST control)"
same,binding signal,[2],"1.19 fold enrichment (6-mer frequency, TF over GST control)"
same,binding signal,[3],"1.13 fold enrichment (6-mer frequency, TF over GST control)"
same,binding signal,[4],"1.15 fold enrichment (6-mer frequency, TF over GST control)"
same,binding signal,[5],"1.14 fold enrichment (6-mer frequency, TF over GST control)"
same,binding signal,[6],"1.24 fold enrichment (6-mer frequency, TF over GST control)"
same,binding signal,[7],"1.16 fold enrichment (6-mer frequency, TF over GST control)"
same,binding signal,[8],"1.17 fold enrichment (6-mer frequency, TF over GST control)"
same,binding signal,[9],"1.34 fold enrichment (6-mer frequency, TF over GST control)"
